Reference: ChEMBL document CHEMBL4513216, “Probing the Open Global Health Chemical Diversity Library for Multistage-Active Starting Points for Next-Generation Antimalarials” (ACS Infect Dis, 2020)
Out of some 65,000 compounds screened, about 2,100 (3.2%) showed an effect of 50% or more. The median lay at about -52%. Shown is part of a subset that was picked to be rich in strong results.

Test system: Plasmodium falciparum
Assay: Screen against P. falciparum Asexual Blood Stage (ABS), at 5uM
Assay type: functional, Dd2
Details: tested at 5 uM

Compared with `Cc1oc(-c2ccco2)nc1CC(=O)N1CCN(CC(C)(C)O)CC1`, `O=C(Cc1ccccc1)N1CCN(Cc2noc(C3CC3)n2)CC1` is higher in INHIBITION: -109% for the first, -62.4% for the second.

Going from `Cc1noc(CN2CC=C(c3c[nH]c4ncccc34)CC2)n1` to `Cc1cnc(N2CC3(CCN(Cc4cccnc4)C3)C2)nc1`, the INHIBITION rises from -31.2% to 12.1%.

Compared with `Cc1cccc(CN2C[C@@H](NC(=O)C3CC3)[C@H]3OCCC[C@H]32)n1`, `O=C(CC1CC1)N[C@@H]1CN(Cc2ccccn2)C[C@@H]2CCCO[C@@H]21` is higher in INHIBITION: -83.3% for the first, -65.3% for the second.

First: Fc1cnc(N2CCOC3(CCN(Cc4ccsc4)CC3)C2)nc1
Second: Fc1cnc(N2CCCC3(CN(Cc4cccs4)CCO3)C2)nc1 (stereo not given)
The INHIBITION of the first is higher: 81.6% for the first, -78.4% for the second.

Compared with `Fc1cnc(N2CCCC3(CCN(Cc4cccs4)C3)C2)nc1` (stereo not given), `Fc1cnc(N2CCCC3(CCN(Cc4ccco4)C3)C2)nc1` (stereo not given) is higher in INHIBITION: 69.4% for the first, 78.2% for the second.

First: c1cnc(N2CCCC3(CCN(Cc4cccs4)C3)C2)nc1 (stereo not given)
Second: c1cnc(N2CCCC3(CCN(Cc4ccsc4)C3)C2)nc1 (stereo not given)
The INHIBITION of the first is lower: 40.4% for the first, 68.1% for the second.

Compared with `Cc1cnc(N2CCOC3(CCCN(C)C3)C2)nc1` (stereo not given), `Fc1cnc(N2CCOCC3(CCCNC3)C2)nc1` (stereo not given) is lower in INHIBITION: 14.9% for the first, -11.2% for the second.

Compared with `c1cnc(N2CCCC3(CCN(Cc4ccncc4)C3)C2)nc1` (stereo not given), `c1ccc(N2CCCC3(CCN(Cc4ccsc4)C3)C2)nc1` (stereo not given) is higher in INHIBITION: -63.1% for the first, 82.6% for the second.

Compared with `c1cnc(N2CCOCC3(CN(Cc4ccsc4)CCO3)C2)nc1` (stereo not given), `c1ccc(N2CC3(CCN(Cc4cccnc4)C3)C2)nc1` is higher in INHIBITION: -62.3% for the first, -13.8% for the second.

First: Cc1ccc(N2CCO[C@H]3CN(Cc4ccoc4)C[C@H]32)nn1
Second: Cc1ccc(N2CCO[C@H]3CN(Cc4nccs4)C[C@H]32)nn1
The INHIBITION of the first is higher: -106% for the first, -168% for the second.

Going from `Cc1cc(CN2C[C@@H]3CN(Cc4ccsc4)CCO[C@@H]3C2)no1` to `c1cc(CN2C[C@@H]3OCCN(CC4CCCO4)[C@@H]3C2)ccn1` (stereo not given in full), the INHIBITION falls from -101% to -111%.

First: CC(C)(C)c1cc(=O)[nH]c(C2(N)CCCCC2)n1
Second: CCc1c(C)[nH]c(C2(N)CCCCC2)nc1=O
The INHIBITION of the first is lower: -114% for the first, -26.9% for the second.

Compared with `O=C(NC1CCC1)[C@H]1C[C@H]2NCCO[C@@H]2C1`, `CC(C)NC(=O)[C@H]1C[C@@H]2[C@@H](C1)OCCN2Cc1cccnc1` is higher in INHIBITION: -269% for the first, -95.4% for the second.

Going from `CCc1nc(CC(=O)N2CCCC2CN2CCCC2)cs1` (stereo not given) to `CCc1noc(CC)c1CC(=O)N1CCCC(N2CCCCC2)C1` (stereo not given), the INHIBITION rises from -48.9% to -22.8%.

Compared with `CN(Cc1n[nH]c2c1CCCC2)c1nc(C2CC2)nc2c1CCNCC2`, `CN(C)c1nc2c(c(N(C)Cc3n[nH]c4c3CCCC4)n1)CCNCC2` is lower in INHIBITION: 89.5% for the first, 84.4% for the second.

Going from `CN(C)C[C@]12COC[C@H]1CN(Cc1ccc3ccccc3n1)C2` to `Cc1cc(CN2C[C@@H]3COC[C@]3(CN(C)C)C2)no1`, the INHIBITION falls from 27.2% to -59%.

Going from `Cn1cccc1C(=O)N1CCN2C[C@H](Oc3cccnc3)C[C@H]2C1` to `CC(=O)N1C[C@H]2CNC[C@@]2(C(=O)NCCCOc2cccnc2)C1`, the INHIBITION falls from 30.4% to -133%.

Compared with `COC(=O)c1ccc(C2SCC(=O)Nc3c2cnn3C(C)(C)C)cc1` (stereo not given), `COc1ccccc1C(C)(C)NCc1ccc(C)o1` is higher in INHIBITION: -53.3% for the first, 77.9% for the second.

Going from `CN(Cc1cccc(F)c1)C(=O)CS(=O)(=O)Cc1c(Cl)cccc1Cl` to `CSCc1cc(F)ccc1CNCc1cccc(O)c1`, the INHIBITION falls from 82.7% to 72.6%.

Going from `CCc1nnc(NC(=O)CCN2CC=C(c3cnn(C)c3)CC2)s1` to `Cc1cnc(Nc2cccc(C3CCCN3Cc3cn(C)nc3C)n2)s1` (stereo not given), the INHIBITION rises from -25.3% to 89.8%.

First: c1cncc(CN2CCO[C@H]3[C@H](OCCN4CCCC4)CC[C@@H]32)c1
Second: c1cc(CN2CCO[C@H]3[C@H](OCCN4CCCC4)CC[C@@H]32)ccn1
The INHIBITION of the first is lower: -68.3% for the first, -53.4% for the second.

Compared with `CC(Cn1cccn1)NCc1nc(-c2ccco2)no1` (stereo not given), `CNc1cc(C)nc(N2Cc3cnn(Cc4ccc(F)cc4)c3C2)n1` is higher in INHIBITION: -82% for the first, 91.9% for the second.

Compared with `O=C1C[C@H]2[C@@H](CCN2Cc2ccccn2)N1Cc1cccnc1`, `Cc1cccc(CN2C(=O)C[C@H]3[C@@H]2CCN3Cc2nccs2)n1` is higher in INHIBITION: -99.2% for the first, -3.26% for the second.

Compared with `CN1CCCC1CNC(=O)CCCOc1ccc(Cl)cc1` (stereo not given), `CN1CCCC1CNC(=O)CCCOc1cccc(Br)c1` (stereo not given) is lower in INHIBITION: 78.2% for the first, 71.7% for the second.

First: CCN1CCN(Cc2nc(CC(C)C)no2)CC1
Second: COCC1CC2(CCN(Cc3ccoc3)CC2)CN1C(C)C (stereo not given)
The INHIBITION of the first is lower: 34.7% for the first, 71.6% for the second.

Compared with `Cc1noc(C)c1CN1CC[C@H]2OCC[C@@]2(C(=O)N2CCCC2)C1`, `Cc1nc(NCCC23CCCN2CCC3)cc(C2CCNCC2)n1` is lower in INHIBITION: -28.8% for the first, -50.1% for the second.

Going from `CCC(=O)NCC(=O)NCC1(c2c(F)cccc2F)CCCC1` to `CN1CC2(CCNCC2)CC1C(=O)NCCCNc1cccnc1` (stereo not given), the INHIBITION falls from 73.7% to -62%.

Compared with `Cc1cc(CN2C[C@@H]3COC[C@]3(CNC(=O)N(C)C)C2)no1`, `O=C(NCc1ccccn1)[C@H]1COC[C@H]2CN(CC3CC3)C[C@H]21` is higher in INHIBITION: -94.8% for the first, -35.7% for the second.

Going from `Cc1ccc(CN2CCO[C@H]3[C@@H](OCc4cccnc4)CC[C@@H]32)o1` to `Cc1ccc(CN2CCO[C@H]3[C@H](OCc4cccnc4)CC[C@@H]32)o1`, the INHIBITION falls from 3.59% to -70.3%.

First: Cc1ccc(CN2CCC3(CC2)CC3CN(C)Cc2cccnc2)o1 (stereo not given)
Second: COCC1CC2(CCN(Cc3ccncc3)CC2)CN1C(C)C (stereo not given)
The INHIBITION of the first is higher: 70.8% for the first, -68% for the second.

First: CCN(C)c1ncc2c(c1C(=O)O)CCN(C1CCOC1)C2 (stereo not given)
Second: COc1ccccc1-c1ncc(CN2CCCC[C@H](N(C)C)C2)s1
The INHIBITION of the first is lower: -4.54% for the first, 70.3% for the second.

Going from `Cc1cccc(CO[C@@H]2CC[C@H]3[C@H]2OCCN3Cc2nccs2)n1` to `Fc1cccnc1O[C@H]1CN(Cc2ccoc2)[C@@H]2CCCO[C@H]12`, the INHIBITION rises from -43.3% to -26.7%.

Compared with `c1ccc(CCN2CCCC2c2cccc(Nc3nccs3)n2)cc1` (stereo not given), `Cc1ccccc1CN1CCCC1c1cccc(Nc2nccs2)n1` (stereo not given) is higher in INHIBITION: 77% for the first, 84.8% for the second.

First: Cc1cccc(CN2CCCC2c2cccc(Nc3nccs3)n2)c1 (stereo not given)
Second: c1ccc2nc(CN3CCCC3c3noc(C4CC4)n3)ccc2c1 (stereo not given)
The INHIBITION of the first is higher: 88.1% for the first, 72.7% for the second.

Compared with `Cc1ccccc1SC1CCN(C(=O)C2[C@H]3CNC[C@@H]23)CC1` (stereo not given in full), `Cc1ccc(C(=O)N2C[C@H]3CNC[C@H]3C2)cn1` is lower in INHIBITION: 73.3% for the first, -104% for the second.

First: COc1ncc(-c2cc(NC3CCCC3)nc3[nH]ccc23)c(OC)n1
Second: COc1ccc2[nH]c(CNc3cc(C4CCNCC4)nc(C)n3)cc2c1
The INHIBITION of the first is lower: 74% for the first, 84.1% for the second.

Going from `Cc1cc(Oc2ccc(NC(=O)C3CC3)cc2)cc(C2CCNCC2)n1` to `CCN(Cc1c(F)cccc1Cl)c1cc(C2CCNCC2)nc(C)n1`, the INHIBITION falls from 87.8% to 76.4%.

First: COCC1CN(c2ccc(C#N)c(Cl)c2)CCO1 (stereo not given)
Second: N#Cc1cccc(CN2CCO[C@@H]3CNC[C@@H]32)c1
The INHIBITION of the first is higher: -35.5% for the first, -52.7% for the second.

Going from `O=S(=O)(NCCN1CC=CC1)c1ccc(Cl)cc1` to `N#Cc1ccc(S(=O)(=O)NCCn2ccnc2)cc1Cl`, the INHIBITION falls from 76.2% to -39.2%.

Compared with `CCCS(=O)(=O)CC(=O)N1CCCC1c1noc(C2CC2)n1` (stereo not given), `Cc1nc(CN2CCCC2c2noc(C3CC3)n2)nc2ccccc12` (stereo not given) is higher in INHIBITION: -40.7% for the first, 78.7% for the second.

Compared with `COCCN1C[C@@H]2CC[C@H]1CN(Cc1ccc3ccccc3n1)C2`, `N#Cc1cccc(CN2C[C@@H]3CN(c4ncccn4)C[C@@H]3C2)c1` is lower in INHIBITION: 21.2% for the first, 19% for the second.

First: CCN1CCc2[nH]cnc2C12CCN(c1ccc(Cl)cn1)CC2
Second: COCC1CC2(CCN(c3ccccn3)CC2)CN1C(C)C (stereo not given)
The INHIBITION of the first is higher: 42.9% for the first, -41% for the second.

First: CN(C)Cc1cc(C2CCCCN2S(=O)(=O)c2cccc(Cl)c2)nn1C (stereo not given)
Second: CCN(CC)CCNS(=O)(=O)c1cccc(CSC)c1
The INHIBITION of the first is lower: 78.8% for the first, 83.4% for the second.

Going from `Cc1cnc(N2CC[C@H]3[C@H](C[C@@H](CN(C)C)N3C)C2)nc1` to `Cc1cc(N(C)C)nc(C2CCCNC2)n1` (stereo not given), the INHIBITION falls from -51.8% to -54.7%.

Going from `Cc1cc2nc(-c3cn(C4CCNCC4)nn3)[nH]c2cc1C` to `Cc1ccc2[nH]c(-c3cn(C4CCNCC4)nn3)nc2c1C`, the INHIBITION falls from 87.5% to 85.5%.

Going from `Cc1cccc2[nH]c(-c3cn(C4CCNCC4)nn3)nc12` to `Cc1nc(C2CCNCC2)cc(N(C)Cc2cc3cc(F)ccc3[nH]2)n1`, the INHIBITION rises from 73.5% to 75.9%.

Going from `CCO[C@H]1CN(CC2CC2)[C@@H]2CCCO[C@H]12` to `CN(Cc1ccccn1)C1CCC[C@@H]2CN(CC3CC3)C[C@H]12` (stereo not given in full), the INHIBITION rises from -82.9% to 69.5%.

Compared with `O=C1CC2(CCN(Cc3ccccn3)C2)CN1c1cccnc1` (stereo not given), `O=C1CC[C@H]2[C@H](CCN2Cc2ccccn2)N1CC1CCOCC1` is lower in INHIBITION: -14.1% for the first, -82.3% for the second.

First: CN(Cc1cc2cc(F)ccc2[nH]1)c1cc(C2CCCNC2)ncn1 (stereo not given)
Second: COc1ccc(F)cc1C(=O)C1CCCN(Cc2cnc(C)s2)C1 (stereo not given)
The INHIBITION of the first is higher: 84.2% for the first, -29% for the second.

Compared with `Cc1nc(NCC23CCCN2CCC3)cc(C2CCCNC2)n1` (stereo not given), `CCCN(CC)c1cc(C2CCNCC2)nc(C)n1` is lower in INHIBITION: -54.3% for the first, -70.1% for the second.

Compared with `CCC(CC)C(=O)N1CCOC2(CNC2)C1`, `CC(=O)c1cn(CC(=O)N2CCC3(CC2)OCCO3)c2ccccc12` is higher in INHIBITION: -94.6% for the first, -61.4% for the second.

Going from `O=C(NCCCNc1ccc(C(F)(F)F)cn1)c1ccc(F)cc1F` to `N#Cc1cccnc1NCCNC(=O)N1CCN2CCCCC2C1` (stereo not given), the INHIBITION falls from 72.5% to -90.5%.

`COCC1CC2(CCN(Cc3cccc(C#N)c3)CC2)CN1C(C)C` (stereo not given) was tested, and the INHIBITION was 73.2%.
